Lassa entry inh = Lassa virus entry inhibition; Lassa virus pseudotype entry inhibition, cell reporter; Potency, µM (series often up to 37.9 µM), inactives show at the top dose activity change, negative = inhibition, usual class: inhibitors; 1.2% of 300,000 active; AID 540256; calls by dose curve; tested in HEK293 cells; further: potency means the concentration at half of the fitted maximal effect; nearly all actives have a fitted effect of over 50% in size
FMDV antiviral = antivirals against foot and mouth disease virus; 1.2% of 410,000 active; Potency, µM (series often up to 57.9 µM), for inactives: at the highest dose activity change, negative = inhibition, usual class: inhibitors; AID 1159524; FMDV antiviral cell-based qHTS; calls by dose curve; tested in HEK293T cells; further: read-out not given here; potency means the concentration at half of the fitted maximal effect; nearly all actives have a fitted effect of over 45% in size
HCV inh = HCV inhibition. Potency, µM (highest dose often 41.8 µM), inactives show at the highest dose activity change, negative = inhibition, actives largely listed as inhibitors. AID 651820. Huh7.5.1 HCVcc-Cre infection, luciferase reporter, 44 h. 3.4% of 340,000 active; active means well fitted inhibition curve with a large enough effect; inconclusive means small, poorly fitted or top-dose-only effect, or another doubt; inactive means no such curve, though single readings can be large or run the other way; further: potency means the concentration at half of the fitted maximal effect
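Seed cells (1,000/well) for 4 h; treat with compound and infect with HCVcc-Cre, moi about 0.5. Incubate 44 h, then detect luciferase activity.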
HCMV inh = inhibitors of human cytomegalovirus. HFF cells, HCMV-luciferase reporter, 72 h; active compounds read low. activity change, negative = inhibition, % at 57.5 µM. 4.5% of 410,000 active; in the data active means activity change below about -60%; inconclusive means no clear call, values can overlap the other calls; inactive means above about -39%
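Human foreskin fibroblasts infected with luciferase-reporter HCMV at MOI 1 PFU/cell, compounds at two doses. Luciferase measured 72 h post infection; normalized to buffer-only basal and Salinomycin (10uM) controls.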
Marburg entry inh = Marburg virus entry inhibition. Marburg virus pseudotyped entry inhibition, cell reporter. Potency, µM (doses to about 37.8 µM), without a hit: at the top dose activity change, negative = inhibition, actives largely listed as inhibitors. 1.8% of 300,000 active. AID 540276; calls by dose curve; tested in HEK293 cells; further: potency means the concentration at half of the fitted maximal effect
Starred values were filed as active, the others as inactive; [ ] = another dose, or the depositor's remark. Only some compounds are listed: those with a hit (about 7.9% of all), similar ones and a draw of the others. On the % scale 0 is the no-effect control and ±100 the full control effect.

CN=C(NC1CCCCC1)c1ccc(Cl)cc1 was read as Lassa entry inh -4%, FMDV antiviral -20%, HCV inh 24%, HCMV inh -60* and Marburg entry inh inconclusive.
O=C(NCCN1CCOCC1)c1ccncc1 was read as Lassa entry inh inconclusive, FMDV antiviral -12%, HCV inh 18%, HCMV inh 18 and Marburg entry inh -3%.
For Cc1cnc(C(=O)Nc2c(-c3ccccc3)[nH][nH]c2=O)cn1 the results were FMDV antiviral -5% and HCMV inh -10.
For Cc1cc(N)n2ncc(-c3ccc(F)cc3)c2n1 the results were Lassa entry inh inconclusive, FMDV antiviral 47%, HCV inh 10µM*, HCMV inh 122 and Marburg entry inh 0%[46.1 µM].
Screening COc1ccc(CCN2CCCC(CN(C)Cc3cccc(OC)c3)C2)cc1 (stereo not drawn) returned Lassa entry inh inconclusive, FMDV antiviral -8%, HCV inh 7.9µM*, HCMV inh -18 and Marburg entry inh inconclusive.
For O=C(NCc1ccccc1Cl)c1cc(=O)[nH]c2ccc(S(=O)(=O)N3CCCCC3)cc12 the results were Lassa entry inh 29%[46.1 µM], FMDV antiviral -12%, HCMV inh 17 and Marburg entry inh 4%[46.1 µM].
Screening CCOc1ccccc1N1CCN(C(=S)NCc2ccccc2)CC1 returned Lassa entry inh inconclusive, FMDV antiviral 11%, HCV inh 13%, HCMV inh -88* and Marburg entry inh inconclusive.
Screening Cc1cc(Cl)ccc1OCC(=O)N1CCCN(C(=O)COc2ccc(Cl)cc2C)CC1 returned Lassa entry inh inconclusive, FMDV antiviral inconclusive, HCV inh inconclusive, HCMV inh -26 and Marburg entry inh 15µM*.
`CCCOC(=O)c1ccc(NC(=O)c2cccc(S(=O)(=O)N3CCN(C(C)=O)CC3)c2)cc1` gave Lassa entry inh inconclusive, FMDV antiviral -29%, HCV inh inconclusive, HCMV inh 8 and Marburg entry inh inconclusive.
Screening COc1cc2nc(CN3CCN(S(=O)(=O)c4ccccc4)CC3)[nH]c(=O)c2cc1OC returned Lassa entry inh -2%, FMDV antiviral -10%, HCV inh 13%, HCMV inh inconclusive and Marburg entry inh 0%.
Screening CCOc1ccc(NC(=O)CSC2=Nc3ccccc3C3=NC(CC(=O)NCc4cccs4)C(=O)N23)cc1 (stereo not drawn) returned Lassa entry inh 8%[46.1 µM], FMDV antiviral -23% and HCMV inh -25.
For Cc1cccc2cc(C#N)c(SCC(=O)NNC(=O)Cc3ccccc3)nc12 the results were Lassa entry inh -9%, FMDV antiviral 0%, HCV inh -22%, HCMV inh -63* and Marburg entry inh inconclusive.
For COCc1[nH]nc2c1[C@@H](c1ccnc3ccccc13)C(C#N)=C(N)O2 the results were Marburg entry inh -15%.
For Cc1nc2c(c(=O)[nH]1)CSCC2 the results were FMDV antiviral -11%.
`Cc1ccc(NC(=O)Nc2cc3c(cc2N2CCCCC2)n(C)c(=O)n3C)cc1Cl` gave Lassa entry inh inconclusive, FMDV antiviral inconclusive, HCMV inh -99* and Marburg entry inh -18%[46.1 µM].
O=C(Cc1csc(Nc2nc(=S)[nH]c3ccccc23)n1)NCCCN1CCN(c2ccccc2F)CC1 was read as FMDV antiviral -27%, HCV inh 4µM*, HCMV inh -98* and Marburg entry inh inconclusive.
Cn1cccc1C(=O)OCc1ccc(F)cc1 was read as Lassa entry inh 5%, FMDV antiviral 25%, HCV inh 13%, HCMV inh -75* and Marburg entry inh 0%.
`COc1ccc(-c2cc(OC(=O)c3ccccc3Cl)c3c(C)oc(C)c3c(=O)c2)cc1OC` gave Lassa entry inh -24%[46.1 µM], FMDV antiviral -1%, HCMV inh -6 and Marburg entry inh inconclusive.
Screening CCC(=O)N1CC2(C1)CN(C(=O)c1ccccn1)[C@H](CO)c1c2c2ccc(OC)cc2n1C returned HCMV inh 21.
Screening O=C1/C(=C/c2ccc3c(c2)OCO3)SC(=S)N1CCC(=O)N(CCO)c1ccccc1 returned FMDV antiviral -23% and HCMV inh -68*.
